Shown are actives, neighbours in structure and some others; about 7.5% of the full set was active somewhere.
Rab9 prom act: activates the Rab9 promoter; Huh7 Rab9 promoter-luciferase reporter, luminescence, 24 h; Potency, µM (titrated, usually from 9.22 µM), without a hit: top-dose activation, negative = inhibition, hits mostly activators; actives 2.8% (n = 320,000); AID 485297; also: % of control where 0% means no effect; nearly all actives have a fitted effect of over 60% in size
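Rab9 promoter-driven luciferase in stably transfected Huh7 cells; 1500 cells/well rested 2 h, exposed to compound in DMSO for 24 h at 37 °C, 5% CO2. Luminescence read 10 min after adding luciferase reagent at ambient temperature.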
SMN2 splice up: SMN2 splice variant enhancement; HEK293 SMN2-luciferase splicing reporter, luminescence, 30-36 h; Potency, µM (top dose mostly 46.1 µM), for inactives: at the highest dose activity change, positive = activation, hits mostly activators; actives 2.8% (n = 210,000); AID 1458; also: % of control where 0% means no effect; nearly all actives have a fitted effect of over 55% in size
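HEK293 cells carry an SMN2 […]–luciferase reporter in which exon 7 inclusion puts luciferase in frame. Cells were plated 10-12 h before compound addition, then incubated 30-36 h at 37C. ONE-Glo luminescence was read; sodium butyrate at 4.5 mM final served as control.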
FLuc modulator: inhibits or activates purified firefly luciferase, miR-21 counter-screen; purified FLuc, Km substrates, luminescence inhibition; Potency, µM (top dose mostly 57.5 µM), for the others: at the highest dose activity change, negative = inhibition, most hits filed as inhibitors; actives 6.9% (n = 360,000); AID 588342;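 also: plate controls were vehicle for no effect and reference inhibitor for full effect; nearly all actives have a fitted effect of over 55% in size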
Target sequence (P08659 whole entry, looked up): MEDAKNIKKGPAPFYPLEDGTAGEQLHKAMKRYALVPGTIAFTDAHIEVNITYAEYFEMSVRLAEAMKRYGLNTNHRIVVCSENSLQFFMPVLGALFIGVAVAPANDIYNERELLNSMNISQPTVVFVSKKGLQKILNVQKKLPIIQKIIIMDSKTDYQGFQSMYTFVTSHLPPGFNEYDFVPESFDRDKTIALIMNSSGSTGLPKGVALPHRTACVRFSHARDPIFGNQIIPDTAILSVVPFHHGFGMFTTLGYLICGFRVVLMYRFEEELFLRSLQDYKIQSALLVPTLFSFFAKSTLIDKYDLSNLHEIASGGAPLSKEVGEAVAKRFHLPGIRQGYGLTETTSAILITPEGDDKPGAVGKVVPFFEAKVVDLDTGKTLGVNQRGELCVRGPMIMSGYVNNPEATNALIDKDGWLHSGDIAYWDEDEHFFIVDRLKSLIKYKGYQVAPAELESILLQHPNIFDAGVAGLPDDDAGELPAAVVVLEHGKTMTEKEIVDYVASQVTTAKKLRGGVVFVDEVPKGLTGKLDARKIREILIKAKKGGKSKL
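Purified P. pyralis luciferase, 10 nM final, with Km-level 10 uM D-luciferin and 10 uM ATP in 50 mM Tris acetate pH 7.5, 10 mM Mg acetate, 0.01% Tween-20, 0.05% BSA; 6-point qHTS titration about 60 µM downward; luminescence read.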
Luc counter: blocks Kinase-Glo luciferase, a counter-screen artifact; Q27757; Kinase-Glo luciferase, ATP luminescence, 8 min; Potency, µM (highest dose often 38.3 µM), for the others: top-dose activity change, negative = inhibition, usual class: inhibitors; actives 0.28% (n = 200,000); AID 1379; also: % is scaled to controls: 0 for no effect and ±100 for the full control effect; nearly all actives have a fitted effect of over 60% in size
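Compound is pinned into ATP-containing buffer (10 uM ATP, imidazole pH 7.2, 7 mM MgCl2). Kinase-Glo luciferase reagent is then added. Light output is recorded following an 8-min room-temperature incubation.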
NPC1 promoter act: NPC1 promoter activation; AID 485313; actives 2.4% (n = 320,000); Potency, µM (highest dose often 9.22 µM), without a hit: top-dose activation, actives largely listed as activators; Huh7 NPC1 promoter luciferase reporter, 24 h; also: % of control where 0% means no effect; nearly all actives have a fitted effect of over 60% in size
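Cells: Huh7 expressing luciferase under the NPC1 promoter, 1500/well. Seeded 2 h, compound added, incubated 24 h at 37 °C. Luciferase reagent, 10 min ambient, then luminescence.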
ELG1 genotoxic: genotoxicity induction in ELG1-luciferase HEK293T cells | HEK293T ELG1-luciferase reporter, luminescence, 16 h | Potency, µM (series often up to 46 µM), without a hit: at the highest dose activity change, positive = activation, most hits filed as activators | actives 1.3% (n = 330,000); also: % of control where 0% means no effect; nearly all actives have a fitted effect of over 60% in size
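DMSO vehicle served as control against compound-treated ELG1-luciferase HEK293T cells; exposure lasted 16 hr at 37 °C and 5% CO2, followed by ONE-Glo luminescence detection after 30 min.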
Active calls of the source: *; ? = inconclusive; · = not tested or not shown; [ ] = another dose, or the depositor's remark. Calls follow the shape of the dose curve; as a rule, active = well fitted curve in the direction sought with a large enough effect; inconclusive = small, poorly fitted or top-dose-only effect, or another doubt; inactive = no such curve, though single readings can be large; an effect the other way counts as inactive or inconclusive. Potency is read from the fitted curve at half-maximal effect.

SMILES	Rab9 prom act	SMN2 splice up	FLuc modulator	Luc counter	NPC1 promoter act	ELG1 genotoxic
O=C(NCC(O)CN1CCOCC1)c1ccc([N+](=O)[O-])cc1 (stereo not drawn)	-2%	12%	2%	1%	-4%	0%
CNC(=O)C1CCC(Cn2c(=O)c3sccc3n(Cc3cc(C)ccc3C)c2=O)CC1 (stereo not drawn)	·	·	-2%	·	·	·
COc1ccc(-c2nsc(NC(=O)c3ccccc3Br)n2)cc1	·	13%	17µM*	·	·	·
CC(=O)Nc1nc(C)c(C(C)=O)s1	9%	2%	0%	-1%	-2%	-5%
CSCc1ccc(C(=O)NC(C)c2cnn(-c3ccccn3)c2C)o1 (stereo not drawn)	16%	·	-24%	·	0%	4%
CCOC(=O)Cn1c(=O)n(CC2CCCO2)c2nc(-c3ccc(OCC)cc3)nc(C(N)=O)c21 (stereo not drawn)	·	·	0%	·	·	·
COc1cc(/C=N/Nc2ccc(C(F)(F)F)cn2)ccc1O	11%	25%	?	1%	1%	16%
O=C(Nc1ccc2c(c1)CCC2)c1cnccn1	3.2µM*	13µM*	12µM*	-18%	3.5µM*	6.5µM*
Fc1cc2[nH]c(=S)[nH]c2c(Br)c1N1CCSCC1	10%	·	13µM*	·	11%	11%
Cc1cc(NC(=O)c2sc(Nc3ccc(F)cc3)nc2N)no1	25%	24%	-14%	0%	18%	5%
Cc1ccc(OCCOc2cccc3ccc(C)nc23)c([N+](=O)[O-])c1	2%	18%	21µM*	0%	6%	0%
Cc1cc(C(=O)NCC(=O)OCC(=O)N(C(C)C)C(C)C)ccc1[N+](=O)[O-]	1%	13µM*	0%	-1%	3%	1%
COc1ccc2c(Sc3ccc(C)cc3)c(C(=O)NCC(C)c3ccccc3)[nH]c2c1 (stereo not drawn)	·	·	-17%	·	·	·
O=C(c1ccc2ccccc2c1)N1CCCC1	-5%	·	3%	·	-2%	9%
CC(=O)Nc1ccc(-c2csc(Nc3ccc(Cl)cn3)n2)cc1	-4%	-42%	-20%	-7%	-3%	-4%
Oc1cccc2ccc(/C=C/c3ccccc3Br)nc12	?	·	3.4µM*	·	3.5µM*	?
COc1ccc(Nc2nnc(SCC(=O)NC3CCS(=O)(=O)C3)s2)cc1 (stereo not drawn)	23%	·	5.4µM*	·	22%	11%
O=C(Cc1nnc(NC(=O)Nc2ccccc2)s1)Nc1ccccc1	0%	·	-1%	·	0%	7%
N#Cc1ccc(CN2CCC3(CC2)CCN(C(=O)c2ccncc2)CC3)cc1	·	-36%	·	0%	·	·
O=C1CS(=O)(=O)C2(C(=O)N(Cc3cccc(F)c3)c3ccccc32)N1c1ccccc1 (stereo not drawn)	·	·	-7%	·	·	·
CC(C)(C)c1ccc(-c2noc(CNC(=O)c3ccco3)n2)cc1	6%	·	15µM*	·	0%	10%
COc1ccc2c(=O)c(C(=O)NCCc3ccccc3)c[nH]c2c1	?	·	17µM*	·	?	11%
CCN(Cc1ccncc1)C(=O)c1cc(COc2ccc(OC)cc2Cl)on1	2.8µM*	·	21µM*	·	3.2µM*	?
CC1(C)Cc2cccc(Oc3cc(NN4CCCCC4)c([N+](=O)[O-])cc3[N+](=O)[O-])c2O1	-4%	·	9%	·	-7%	-4%
O=C(Nc1cccc(F)c1)c1ccc2snnc2c1	·	8%	1%	·	·	·
SMILES	Rab9 prom act	SMN2 splice up	FLuc modulator	Luc counter	NPC1 promoter act	ELG1 genotoxic
O=C(Nc1cccc(Cl)c1)c1ccc(F)c(S(=O)(=O)NCc2ccc3c(c2)OCO3)c1	-4%	-34%	1%	2%	-4%	2%
C=CCN(c1ccccc1C(=O)O)S(=O)(=O)/C=C/c1ccccc1	-4%	1%	-5%	3%	-2%	-1%
OCc1cn(-c2ccccc2)nc1-c1ccco1	24%	-5%	17µM*	-10%	?	?
Cc1ccc(S(=O)(=O)N2CCN(CC(=O)Nc3ccccc3C(=O)NC3CC3)CC2)cc1	0%	·	3%	·	-1%	1%
Cn1nc(C(=O)Nc2nc3ccc(S(C)(=O)=O)cc3s2)ccc1=O	-1%	-2%	11µM*	?	0%	11%
COc1ccc(S(=O)(=O)NCCC(=O)N2CCCN(C)CC2)cc1	0%	·	0%	·	2%	1%
CCc1ccc(N2CC(C(=O)Nc3ccc4c(c3)OCCO4)CC2=O)cc1 (stereo not drawn)	4%	·	-16%	·	1%	?
COc1ccc(N=Cc2nc(-c3ccco3)oc2O)cc1	0%	22%	8.5µM*	3%	2%	11%
COc1ccc(-c2nc(C)c(CCNC(=O)c3cccs3)s2)cc1OC	·	·	17µM*	·	·	·
O=C(CCC(=O)N1CCSc2ccccc21)NC1CCCCC1	1%	·	-2%	·	-2%	-3%
Cc1cc(C)nc(SCC(=O)N/N=C/c2cc(C)n(-c3ccccc3C)c2C)n1	-1%	-14%	17µM*	-2%	0%	-1%
CCN1/C(=C/C=C/c2sc3ccccc3[n+]2CC)Sc2ccccc21	-45%	·	21µM*	·	-40%	?
Cn1cccc1-c1nc2ccccc2[nH]1	30%	·	17µM*	·	?	?
Cc1cnc(C(=O)Nc2ccc(F)c(F)c2)cn1	2.5µM*	13µM*	?	-16%	?	16µM*
Cc1ccccc1Cn1c2ccccc2c2cnn(CC(=O)NCCc3ccc(Cl)cc3)c(=O)c21	·	1%	-2%	·	·	·
O=C(CSc1ccccc1C(=O)NCc1ccccc1)NC1CCCCCCC1	-4%	-37%	24µM*	2%	-3%	-5%
c1ccc(Cn2ccnc2-c2ccco2)cc1	10%	15%	21µM*	-5%	14%	?
CC(C)(C)c1ccc(OC(=O)Nc2ccc(O)c(C(=O)O)c2)cc1	3%	-13%[9.22 µM]	1.2µM*	-3%[7.66 µM]	-1%	6%
CCCC(=O)N1CCc2cc(-c3nc(N)sc3C)ccc21	3.2µM*	·	12µM*	·	?	?
Cc1ccc(OCC(=O)Nc2ccccc2[N+](=O)[O-])c(Br)c1	2.8µM*	18µM*	2.4µM*	-2%	3.2µM*	?
Cc1cc(C)cc(NC(=O)C2CCN(S(=O)(=O)c3cccc(-c4noc(C)n4)c3)CC2)c1	·	·	-13%	·	·	·
COc1ccc(/C=C2\SC(=NCc3ccccc3)NC2=O)cc1	-2%	-10%	-13%	-7%	-2%	-1%

High-throughput results (PubChem)
